{
  "source": "PubChem BioAssay (NCATS)",
  "note": "Results filed as inconclusive are left out. Activity calls are given as the source filed them. The call rests on the fitted dose curve; in most records, active means well fitted inhibition curve with a large enough effect; inconclusive means small, poorly fitted or top-dose-only effect, or effect the other way; inactive means flat fitted curve, though single readings scatter. Where a SMILES comes first, the peptide text is derived from it. [ ]: non-standard residue; d: D form. pGlu = O=C1CC[C@@H](C(=O)O)N1; Thz = O=C(O)[C@@H]1CSCN1",
  "data": [
    {"molecular_target": "ATP-dependent 6-phosphofructokinase (Trypanosoma brucei brucei) (UniProt O15648)", "sequence (O15648 whole entry, looked up)": "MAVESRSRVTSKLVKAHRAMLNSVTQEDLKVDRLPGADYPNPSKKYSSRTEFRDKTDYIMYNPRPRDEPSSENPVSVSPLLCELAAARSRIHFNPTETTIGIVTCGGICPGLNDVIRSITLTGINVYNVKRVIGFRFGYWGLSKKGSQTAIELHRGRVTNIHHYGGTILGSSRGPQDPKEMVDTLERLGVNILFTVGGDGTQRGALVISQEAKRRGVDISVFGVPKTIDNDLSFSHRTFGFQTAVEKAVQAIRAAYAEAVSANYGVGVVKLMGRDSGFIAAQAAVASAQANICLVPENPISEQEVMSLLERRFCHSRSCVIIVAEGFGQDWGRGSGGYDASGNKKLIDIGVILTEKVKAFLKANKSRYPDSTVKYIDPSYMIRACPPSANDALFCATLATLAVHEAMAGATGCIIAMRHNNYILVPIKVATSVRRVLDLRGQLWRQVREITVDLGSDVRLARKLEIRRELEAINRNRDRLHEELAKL", "experiment": "qHTS Assay to Find Inhibitors of T. brucei phosphofructokinase: hit validation (AID 492961);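 further: luminescence reports ADP formed as PFK phosphorylates fructose-6-phosphate with ATP; on the % scale 0 is the no-effect control and ±100 the full control effect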", "conditions": "T. brucei PFK, ADP-Glo luminescence; series mostly up to 51.4 µM; activity change, negative = inhibition: at the top concentration", "outline": "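In this biochemical qHTS validation, titrated compounds were tested against 1.25 nM PFK with 0.1 mM ATP and 0.5 mM F6P. Percent activity came from controls lacking or containing enzyme.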", "values": [
      {"smiles": "Cc1ccc(C(=O)c2ccc(CC(=O)O)n2C)cc1", "activity change, negative = inhibition": "-4.2% [at 24.3 µM] (inactive)"},
      {"smiles": "CCCCC[C@H](O)/C=C/[C@@H]1[C@@H](C/C=C\\CCCC(=O)O)[C@@H](O)C[C@H]1O", "activity change, negative = inhibition": "-2.95% (inactive)"},
      {"smiles": "O=C(CCN1CCN(CCO)CC1)N1c2ccccc2Sc2ccc(C(F)(F)F)cc21", "activity change, negative = inhibition": "4.2% (inactive)"},
      {"smiles": "Nc1c(CC(=O)O)cccc1C(=O)c1ccc(Br)cc1", "activity change, negative = inhibition": "1.76% (inactive)"},
      {"smiles": "O=C(O)Cc1ccc(-c2ccccc2)cc1", "activity change, negative = inhibition": "-5.59% [at 24.3 µM] (inactive)"},
      {"smiles": "CN1CCN(c2cc3c(nn2)Oc2ccccc2N3C)CC1", "activity change, negative = inhibition": "2.12% (inactive)"},
      {"smiles": "Nc1ccc(C(=O)O)c(O)c1", "activity change, negative = inhibition": "7.89% (inactive)"},
      {"smiles": "CN1[C@@H]2CC[C@H]1CC(OC(c1ccccc1)c1ccccc1)C2", "note": "(stereo partly drawn)", "outcome": "inactive"},
      {"smiles": "Cc1c(Nc2ncccc2C(=O)O)cccc1C(F)(F)F", "activity change, negative = inhibition": "10% [at 24.3 µM] (inactive)"},
      {"smiles": "CCCSc1ccc2nc(NC(=O)OC)[nH]c2c1", "activity change, negative = inhibition": "1.37% [at 24.3 µM] (inactive)"},
      {"smiles": "COc1cc(/C=C/C(=O)N2CCN(CC(=O)N3CCCC3)CC2)cc(OC)c1OC", "activity change, negative = inhibition": "0% (inactive)"},
      {"smiles": "CCCCCCOc1ccccc1C(N)=O", "activity change, negative = inhibition": "-2.4% (inactive)"},
      {"smiles": "CC1(C)S[C@@H]2[C@H](NC(=O)[C@H](NC(=O)N3CCN(S(C)(=O)=O)C3=O)c3ccccc3)C(=O)N2[C@H]1C(=O)O", "activity change, negative = inhibition": "-4.57% (inactive)"},
      {"smiles": "O=C(O)[C@H](CC(=O)N1C[C@H]2CCCC[C@H]2C1)Cc1ccccc1", "activity change, negative = inhibition": "1.9% (inactive)"},
      {"smiles": "O=C1CC[C@@H](C(=O)N2CSC[C@H]2C(=O)O)N1", "note": "([pGlu]-[Thz]-OH)", "activity change, negative = inhibition": "-1.91% (inactive)"},
      {"smiles": "CC(C(=O)O)c1ccc2c(c1)[nH]c1ccc(Cl)cc12", "note": "(stereo not drawn)", "activity change, negative = inhibition": "8.91% (inactive)"},
      {"smiles": "C[S+](CC[C@H](N)C(=O)O)C[C@H]1O[C@@H](n2cnc3c(N)ncnc32)[C@H](O)[C@@H]1O", "note": "(stereo partly drawn)", "activity change, negative = inhibition": "-10.9% (inactive)"},
      {"smiles": "Cc1cc(O)c2ccccc2c1O", "activity change, negative = inhibition": "3.72% (inactive)"}
    ]}
  ]
}
